This is a sample that favours compounds with a hit; in the whole collection about 19% have one here.
HT1080 IDH1KD tx: kills HT-1080 cells with IDH1 knockdown | HT-1080 IDH1 knockdown viability, ATP luminescence, 48 h | Potency, µM (highest dose often 46.1 µM), for inactives: at the highest dose activity, negative = toxicity, usual class: cytotoxic | hit rate 2% among 360,000;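 note: potency is the fitted concentration of half-maximal effect; 0% = DMSO wells and -100% = cell-free medium wells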
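After a 2 h attachment period, IDH1KD HT-1080 cells took pin-transferred compound for 48 h at 37 °C; ATP-based luminescence after 10 min room-temperature reagent incubation reported viability.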
IL1B secr inh: inhibitors of inflammasome signaling (IL-1 beta secretion). THP-1 LPS/ATP IL-1B secretion, AlphaLISA, 16 h; active compounds read low. activity change, % at 57.5 µM. hit rate 4.7% among 360,000. AID 743279; in the data active = activity change below about -50%; inconclusive = mostly about -30% to -49%
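Secreted IL-1B measured by AlphaLISA bead assay after 16 h compound exposure of THP-1 cells; compounds (final up to 57.5 uM) added 1 h before LPS (250 ng/mL) and ATP (1.25 mM) stimulation; lower signal means less secretion.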
ELG1 repair inh: inhibitors of ELG1-dependent DNA repair in HEK293T cells; HEK293T ELG1-luciferase reporter, luminescence, 16 h; DNA damage induced by 5-fluorouridine; Potency, µM (top dose mostly 46.1 µM), without a hit: at the highest dose activity change, negative = inhibition, usual class: inhibitors; hit rate 2.3% among 330,000; AID 504467; note: potency is the fitted concentration of half-maximal effect; nearly all actives have a fitted effect of over 55% in size
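HEK293T cells expressing luciferase-tagged ELG1 (2,000/well) received 5-Fluorouridine plus compound or DMSO for 16 hr at 37 °C. Luciferase was read by ONE-Glo luminescence after 30 min at room temperature.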
HT1080NT lethal: kills 2HG-producing HT-1080-NT fibrosarcoma cells; hit rate 1.6% among 360,000; HT-1080-NT fibrosarcoma viability, CellTiter-Glo ATP luminescence, 48 h; Potency, µM (highest dose often 46.1 µM), for the others: top-dose activity, negative = less viability, actives largely listed as cytotoxic; AID 686970;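 note: NT is the 2HG producing partner of a matched IDH1 knockdown line; potency is the fitted concentration of half-maximal effect; 0% = DMSO-treated cells and -100% = media-only wells without cells; nearly all actives have a fitted effect of over 55% in size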
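Viability of the 2HG-overproducing fibrosarcoma line after 48 hours of compound exposure at 37 degrees C was determined by luminescence with CellTiter-Glo, and concentration-effect curves were then fitted and categorized.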
DT40 TDP1 no CPT: qHTS for Inhibitors of human tyrosyl-DNA phosphodiesterase 1 (TDP1): qHTS in cells in absence of CPT; Potency, µM (top dose mostly 46.2 µM), for inactives: at the top dose activity change, negative = growth inhibition, usual class: inhibitors; DT40 Tdp1-/- hTDP1 cells, no CPT, ATP luminescence, 48 h; hit rate 15% among 420,000; note: potency is the fitted concentration of half-maximal effect; nearly all actives have a fitted effect of over 55% in size
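A cellular qHTS used chicken DT40 cells lacking endogenous Tdp1 but carrying stably transfected human TDP1. Compounds were applied without camptothecin, and cell growth kinetics were judged by ATP-dependent luminescence after ≥48 hr.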
DT40 TDP1 CPT: growth inhibition of DT40 Tdp1-/-;hTDP1 cells with camptothecin (screen for TDP1 inhibitors); chicken DT40 Tdp1-/-;hTDP1 cells + 20 nM CPT, ATP luminescence, 48 h; AID 686979; hit rate 12% among 420,000; Potency, µM (titrated, usually from 46.2 µM), without a hit: top-dose activity change, negative = growth inhibition, usual class: inhibitors; note: potency is the fitted concentration of half-maximal effect; nearly all actives have a fitted effect of over 55% in size
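Cell growth measured by CellTiter-Glo luminescence after a minimum 48 h, 37 C compound exposure with 20 nM CPT in Tdp1-knockout DT40 cells stably expressing hTDP1, seeded 400/well; qHTS titration format.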
The depositor's hits bear a star; ? = inconclusive; nt = no result given; [ ] = dose if it differs, or a comment. Unless noted, calls come from the whole dose curve; as a rule, active = well fitted curve in the direction sought with a large enough effect; inconclusive = small, poorly fitted or top-dose-only effect, or another doubt; inactive = no such curve, though single readings can be large; an effect the other way counts as inactive or inconclusive. Unless noted, % is set by controls: 0 for no effect and ±100 for the full control effect.

SMILES	HT1080 IDH1KD tx	IL1B secr inh	ELG1 repair inh	HT1080NT lethal	DT40 TDP1 no CPT	DT40 TDP1 CPT
COC(=O)c1cc(CNC(=O)c2cccc3ccccc23)cc(NC(=O)c2ccccc2OC)c1	nt	nt	nt	nt	?	10%[9.04 µM]
CN1OC[C@@H]2CN(Cc3ccccc3)[C@H](c3cccc(N4CCOCC4)c3)C[C@@H]21	5%	-17	nt	2%	6%	-8%
CCN(CC)c1cc2c(c3c1ccn3C)C1CCC2O1 (stereo not given)	7%	2	nt	21%	-18%	-11%
C=CC(C)(C)c1[nH]cnc1/C=C1\NC(=O)C(C(C)C)NC1=O (stereo not given)	-30%	30	-20%	?	16µM*	12µM*
CC(C)N1CC2(CC(c3ccccc3F)=NO2)CN1C(=O)c1ccc(C(C)(C)C)cc1 (stereo not given)	-9%	2	nt	-7%	10µM*	23µM*
CCN(c1ccccc1)S(=O)(=O)c1cc(C(=O)Nc2ccc(F)c(F)c2)ccc1F	?	-89*	21µM*	15µM*	?	23µM*
Cc1cc2c(ccc3[nH]onc32)n1	-4%	-60*	?	-13%	?	-25%
Cc1ccc(S(=O)(=O)c2[nH]c(-c3ccccc3)nc2SCC(N)=O)cc1	nt	nt	nt	nt	-2%	4%
COc1ccc(OC)c(C2CC(=O)c3c([nH]c(C(=O)OCc4ccc(C)cc4)c3C)C2)c1 (stereo not given)	nt	nt	nt	nt	0.65µM*	4.6µM*
COc1ccccc1NC(=O)c1ccc(S(=O)(=O)N(C)c2ccccc2)cc1	0%	-16	-29%	-6%	?	3%
COC(=O)[C@]12CCCCC=C1N(Cc1ccc3c(c1)OCO3)C(=O)[C@H](CC(=O)NCC13CC4CC(CC(C4)C1)C3)C2	?	-4	nt	?	18µM*	?
CCOC(=O)c1c(S(=O)(=O)N2CCC(C(=O)Nc3ncccc3C)CC2)c(C)n(C)c1C	nt	nt	nt	nt	1%	-12%
OCCNc1ncnc2c1ncn2[C@H]1CN(Cc2ccc(-c3ccccc3)cc2)C[C@@H](CO)O1	-28%	1	nt	-29%	?	?
CC(=O)c1cccc(NS(=O)(=O)c2ccc3[nH]c4c(c3c2)CCCCC4)c1	nt	nt	nt	nt	16µM*	21µM*
CSCCC1NC(=O)N(CC(=O)Nc2ccc3c(c2)OCCO3)C1=O (stereo not given)	-2%	-11	?	1%	0%	-1%
CC(C)(C)CC(=O)NC1CC(=O)N(c2ccc3c(c2)OCCO3)C1 (stereo not given)	nt	nt	nt	nt	-7%	7%
CC(Oc1cccc(Cl)c1)C(=O)N(C)CC(=O)Nc1ccc(N2CCOCC2)cc1 (stereo not given)	-17%	16	-8%	-16%	16µM*	13µM*
COc1cc(NC(=O)c2ccc(-c3ccc(F)c(F)c3)c3ccoc23)cc(OC)c1OC	-7%	-1	nt	-11%	4.1µM*	4.1µM*
CCCn1c(=O)c2sccc2n2c(CCCC(=O)N3CCN(c4ccccc4OC)CC3)nnc12	nt	nt	nt	nt	?	18µM*
CCOc1ccc(/C=N/n2c(COc3ccccc3)n[nH]c2=S)cc1OC	-19%	0	-30%	-19%	?	?
CC(=O)c1ccc(Nc2nc(C(N)CC(C)C)cs2)cc1 (stereo not given)	-3%	-17	nt	-13%	16µM*	?
Cc1ccc(NC(=O)c2ccc(S(=O)(=O)NCc3cccnc3)cc2)cc1C	0%	9	?	-14%	?	?
O=C(COc1ccccc1Cl)Nc1cc(-c2ccccc2F)nn1-c1ccccc1	nt	nt	nt	nt	9.2µM*	?
CN(C)c1ccc(/C=C/c2ccnc3ccccc23)cc1O	nt	nt	nt	nt	10µM*	11µM*
CCOC1=C2[C@H](c3ccccc3Cl)N(S(=O)(=O)c3ccc(C)cc3)C[C@H]2C(C#N)(C#N)C(C#N)(C#N)C1	-1%	?	nt	-1%	9.2µM*	4.6µM*
SMILES	HT1080 IDH1KD tx	IL1B secr inh	ELG1 repair inh	HT1080NT lethal	DT40 TDP1 no CPT	DT40 TDP1 CPT
CC[N+](C)(CC)CCC(c1ccccc1)C1CCCCC1 (stereo not given)	-4%	-25	-6%	-8%	?	8.2µM*
Cc1cnc(C(=O)NC2CC(C)(C)Cc3c2cnn3-c2cccc(F)c2)cn1 (stereo not given)	-5%	-2	-3%	2%	?	?
Cc1ccc(-c2cn3c(n2)sc2cc(C(=O)NCCC4=CCCCC4)ccc23)cc1	nt	nt	nt	nt	-27%	-9%
COc1cc(NC(=O)CNC(=O)Cn2ccc3ccccc3c2=O)cc(OC)c1OC	19%	4	0%	?	?	-20%
O=C(CN1C(=O)CC(c2ccc(F)cc2)=Nc2ccccc21)NCc1ccccc1Cl	nt	nt	nt	nt	26µM*	?
COc1ccc(Nc2nc3c(S(=O)(=O)c4ccccc4)nnn3c3ccc(Cl)cc23)cc1	nt	nt	nt	nt	9.2µM*	6.5µM*
CCC(c1ccccc1)C(CC)c1cc(O)c(O)c(O)c1 (stereo not given)	?	-78*	nt	?	8.2µM*	16µM*
CCC(=O)Nc1nnc(S(=O)(=O)N2CCc3ccccc32)s1	-4%	-18	-5%	1%	-1%	-17%
Cc1ccc2oc(=O)c3cnn(CC(=O)Nc4cccc(C(F)(F)F)c4)c3c2c1	nt	nt	nt	nt	-8%	3%
CCCNC(=O)C1(C)CCCN(Cc2c3ccccc3nn2C)C1 (stereo not given)	-6%	38	nt	2%	21µM*	21µM*
CC(=O)Nc1ccc(NC(=O)c2ccc(N(C)S(=O)(=O)c3ccc(C)cc3)cc2)cc1	?	-3	12%	?	-6%	-9%
O=C(c1ccccc1)c1ccc(OCCCN2CCCCC2)cc1	1%	-59*	2%	-4%	-23%	-16%
CCN(CC(=O)Nc1ccc2c(c1)OCCO2)C(=O)COc1ccc(C)cc1	16%	2	-5%	-8%	-3%	-1%
COc1ccccc1CNC(=O)CSc1ccc(C)cc1	7%	4	9%	0%	?	?
CC(=O)Nc1cccc(NC(=O)c2csc(C)c2)c1	9%	-2	-7%	4%	12%	-1%
Cc1ccccc1OCC(=O)O/N=C(\N)c1ccncc1	5%	-9	?	6%	-16%	22%
COc1cc(C(=O)c2c(C)c(CCC#N)n3ccccc23)cc(OC)c1OC	-1%	7	?	15%	-18%	-19%

Screening results deposited in PubChem by National Center for Advancing Translational Sciences (NCATS).
